Most compounds without a hit are left out; they make up all but 21% or so of the library.
TDP1 cell CPT – growth inhibition of DT40 Tdp1-/-;hTDP1 cells with camptothecin (screen for TDP1 inhibitors). 420,000 tested, 12% active. Potency, µM (doses to about 46.2 µM), most hits filed as inhibitors. AID 686979. chicken DT40 Tdp1-/-;hTDP1 cells + 20 nM CPT, ATP luminescence, 48 h; note: nearly all actives have a fitted effect of over 55% in size
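Chicken DT40 Tdp1-/- cells stably complemented with human TDP1 were seeded at 400 cells/well in medium containing 20 nM camptothecin, exposed to pin-transferred compounds, and grown at 37 °C for at least 48 hr. Viability was read as ATP luminescence.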
DT40 TDP1 no CPT – qHTS for Inhibitors of human tyrosyl-DNA phosphodiesterase 1 (TDP1): qHTS in cells in absence of CPT; AID 686978, 2013; Potency, µM (series often up to 46.2 µM), hits mostly inhibitors; DT40 Tdp1-/- hTDP1 cells, no CPT, ATP luminescence, 48 h; 420,000 tested, 15% active; note: nearly all actives have a fitted effect of over 55% in size
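Cells were dispensed at 400 per well, compounds added by pin tool, plates incubated ≥48 hr at 37 °C, then CellTiter-Glo added for 30 min at room temperature before luminescence reading. Line: DT40 Tdp1-/- complemented with hTDP1; camptothecin omitted.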
ClpP mod – qHTS Assay for Activators of ClpP | purified B. subtilis ClpP, FRET peptide cleavage, 20 min | 340,000 tested, 1.9% active | ATP-dependent Clp protease proteolytic subunit (Bacillus subtilis (strain 168)), P80244 | AID 651965, 2013 | Potency, µM (titrated, usually from 57.5 µM); active = well fitted falling curve with a large enough effect; inconclusive = small, poorly fitted or top-dose-only effect; inactive = no such curve, though single readings can be large or run the other way; note: the source files actives as falling curves though it sought activators and does not explain the sign; nearly all actives have a fitted effect of over 65% in size
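ClpP 10 microg/mL final, pH 8 Tris/KCl buffer with BSA, glycerol, Tween-20; compound pinned in; FRET-FV substrate; RT 20 min; Ex320/Em430; ΔFRET vs ADEP 5.8 microM, DMSO, no enzyme.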
IL-1B inflam inh – blocks inflammasome-driven IL-1 beta release; THP-1 LPS/ATP IL-1B secretion, AlphaLISA, 16 h; stronger effect = lower value; activity change, % at 57.5 µM; 360,000 tested, 4.7% active; AID 743279; in the data active = activity change below about -50%; inconclusive = mostly about -30% to -49%
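Secreted IL-1B measured by AlphaLISA bead assay after 16 h compound exposure of THP-1 cells; compounds (final up to 57.5 uM) added 1 h before LPS (250 ng/mL) and ATP (1.25 mM) stimulation; lower signal means less secretion.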
D3 antag – antagonists of human D3 dopamine receptor; D3R cells, DiscoveRx beta-arrestin luminescence, antagonist mode; stronger effect = lower value; max response, negative = inhibition, %; 360,000 tested, 2.5% active; in the data active = max response below about -50%; inconclusive = no clear call, values can overlap the other calls
Target sequence (P35462 whole entry, looked up): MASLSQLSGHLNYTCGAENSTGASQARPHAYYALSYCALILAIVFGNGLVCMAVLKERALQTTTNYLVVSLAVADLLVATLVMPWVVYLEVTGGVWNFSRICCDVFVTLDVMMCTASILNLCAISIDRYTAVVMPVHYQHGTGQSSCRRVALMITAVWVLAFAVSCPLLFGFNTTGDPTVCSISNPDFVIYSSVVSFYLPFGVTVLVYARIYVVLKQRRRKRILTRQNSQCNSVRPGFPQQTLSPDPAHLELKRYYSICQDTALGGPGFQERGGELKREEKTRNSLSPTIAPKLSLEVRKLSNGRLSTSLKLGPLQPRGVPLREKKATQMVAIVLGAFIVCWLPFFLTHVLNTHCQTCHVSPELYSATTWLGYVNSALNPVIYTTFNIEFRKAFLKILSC
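Cells plated overnight at 1500 cells/well, then exposed to library compounds with dopamine controls for 90 minutes at 37 degrees C. DiscoveRx reagent added for 30–60 minutes at room temperature; luminescence read, quantitative HTS format.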
D3 ag – activates the human D3 dopamine receptor. P35462. D3R DiscoveRx beta-arrestin cells, luminescence, 90 min. max activation, %. 410,000 tested, 0.58% active. AID 652048; in the data active = max activation above about 30%
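Cells at 1500/well, incubated overnight, then treated with pinned compounds (dopamine as control) for 90 min at 37 degrees C. DiscoveRx reagent added for 30 - 60 minutes at room temperature; luminescence read.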
Hits are given with their value; . = inactive; ? = inconclusive; / = not tested or not shown; ! = a repeat was not active. Unless noted, calls come from the whole dose curve; as a rule, active = well fitted inhibition curve with a large enough effect; inconclusive = small, poorly fitted or top-dose-only effect; inactive = flat fitted curve, though single readings scatter.

SMILES	TDP1 cell CPT	DT40 TDP1 no CPT	ClpP mod	IL-1B inflam inh	D3 antag	D3 ag
CCN(CC)C(=O)CSC1=C(C#N)C(c2ccco2)C(C(=O)OCCOC)=C(C)N1 (stereo not drawn)	20.6µM!	?	.	.	.	.
CC(=O)N1CCN(c2ccccc2NC(=O)c2ccc(-c3cccc([N+](=O)[O-])c3)o2)CC1	23.1µM	16.4µM	/	.	.	.
COc1ccccc1NC(=O)CN1CCC(c2nc3ccccc3[nH]2)CC1	?	14.6µM	.	.	.	.
CCOc1ccc(-c2nnc(-c3ccco3)o2)cc1OCC	?	?	22µM	?	.	.
Cc1ccc(NC(=O)CNC(=O)CC23CC4CC(CC(C4)C2)C3)c(O)c1	.	.	?	-52	.	.
Cc1ccccc1NC(=O)C1CCN(C(=O)c2cnn(-c3ccccc3)c2-n2cccc2)CC1	?	16.4µM	.	/	/	.
O=C(NC1CCCCC1)C(c1ccccc1F)n1c(=O)c(-c2ccco2)nc2ccccc21 (stereo not drawn)	?	16µM	.	.	.	.
COc1ccc2c(c1OC)C(=O)OC2Nc1nc(-c2ccc([N+](=O)[O-])cc2)cs1 (stereo not drawn)	.	?	/	.	.	.
O=C(Cn1ncc2c(=O)oc3ccccc3c21)NCc1ccc(Cl)cc1	.	.	.	/	/	.
Cc1ccc(CN2CCN(c3ncccn3)CC2)o1	.	.	.	.	-54.4	.
CC(C)(C)CC(=O)O/N=C(\N)c1ccncc1	.	.	/	.	.	.
COc1ccc(C(=O)COC(=O)CCCC(=O)Nc2ccc(C(C)=O)cc2)cc1	.	.	.	/	/	.
CCN(CC)CCn1c(NS(=O)(=O)c2ccc(Cl)cc2)nc2ccccc21	.	.	.	.	?	.
CC1=NN(c2ccccc2)C(=O)/C1=C/C=C/c1ccccc1	.	2.6µM	.	-129	.	.
O=C(c1ccc(Cn2c(=O)[nH]c3ccccc3c2=O)cc1)N1CCN(c2ccc(F)cc2)CC1	?	?	.	.	.	.
Cn1c(=O)n(C)c2cc(S(=O)(=O)N3CCOCC3)ccc21	.	.	.	.	.	.
COC(=O)c1c(NC(=O)COc2ccc(C(C)C)cc2)sc2c1CCCC2	?	23µM	.	/	/	.
CCn1cc(C2=NOC(C(=O)Nc3cccc(C(C)=O)c3)C2)c(C)n1 (stereo not drawn)	16µM	?	.	.	.	.
CCN1CCC(NC(=O)Nc2ccc(F)cc2)CC1	?	.	.	.	.	.
CCOC(=O)c1ccc(-n2c(CCC(=O)O)ccc2-c2ccc(F)cc2)cc1	.	?	.	.	.	.
N#Cc1ccccc1NC(=O)CSc1ccc([N+](=O)[O-])cn1	?	.	/	.	.	.
Cc1cc(NC(=O)Nc2nc3c(s2)CCCCCC3)ccc1Br	21µM	18µM	.	/	/	.
CN(C)CCN(C(=O)c1ccc2ccccc2c1)c1nc2cc3c(cc2s1)OCCO3	?	?	?	.	.	.
O=C1NC(Cc2ccccc2)c2nc3ccc(F)cc3c(=O)n2-c2ncccc21 (stereo not drawn)	?	21µM	.	.	.	.
Cc1ccc(NC(=O)Cn2c(=O)n(CCc3ccccc3)c(=O)c3sc4ccccc4c32)cc1C	.	.	.	/	/	.
SMILES	TDP1 cell CPT	DT40 TDP1 no CPT	ClpP mod	IL-1B inflam inh	D3 antag	D3 ag
Cc1noc(C)c1C(=O)N1CCC2(CCCN(c3ccccc3)C2)CC1	.	?	/	/	/	/
CN1CCN(S(=O)(=O)c2cccc(C(=O)Nc3cc(C(F)(F)F)ccc3N3CCCCC3)c2)CC1	?	18µM	.	-52	.	.
Nc1ccc(C(=O)N/N=C/c2cn(Cc3ccc(F)cc3)c3ccccc23)cc1	.	.	?	?	.	.
Cc1cc(Br)ccc1OCCOCCN1CCCC1	?	?	.	.	-73	.
CS(=O)(=O)c1ccc(C(=O)OCC(=O)NCc2cccs2)cc1[N+](=O)[O-]	5.8µM	4.6µM	.	-97	-60	.
CCN(C(=O)C1CCCN(c2ncnc3c2nc2n3CCCCC2)C1)c1cccc(Cl)c1 (stereo not drawn)	21µM	10µM	.	.	.	.
CCOc1cccc(CC(=O)N2CCc3c([nH]c4ccccc34)C2c2ccccc2)c1OCC (stereo not drawn)	?	?	.	/	/	.
CC(C)n1c(=N)c(C(=O)NC2CCCCC2)cc2c(=O)n3ccccc3nc21	.	.	.	/	/	.
CCOC(=O)c1ccc(NC(=O)C2CCN(S(=O)(=O)c3ccccc3)CC2)cc1	26µM	?	.	.	.	.
Cc1c(/C=C/c2ccnc3ccccc23)ccc(N(C)C)c1C	?	11µM	.	/	/	/
